SENP6 block: SENP6 protease inhibitors, primary screen, biochemical, luminescence, uHTS. Recombinant SENP6 catalytic domain, aminoluciferin luminescence. AID 2599, 2010. hit rate 1.8% among 330,000. inhibition, % at 10 µM;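 active means inhibition above about 50% at the single tested dose, limit read from the data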;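 further: plate controls were DMSO wells with enzyme for no effect and DMSO wells lacking enzyme for full effect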
Target sequence (Q9GZR1 628-1112 limits assumed): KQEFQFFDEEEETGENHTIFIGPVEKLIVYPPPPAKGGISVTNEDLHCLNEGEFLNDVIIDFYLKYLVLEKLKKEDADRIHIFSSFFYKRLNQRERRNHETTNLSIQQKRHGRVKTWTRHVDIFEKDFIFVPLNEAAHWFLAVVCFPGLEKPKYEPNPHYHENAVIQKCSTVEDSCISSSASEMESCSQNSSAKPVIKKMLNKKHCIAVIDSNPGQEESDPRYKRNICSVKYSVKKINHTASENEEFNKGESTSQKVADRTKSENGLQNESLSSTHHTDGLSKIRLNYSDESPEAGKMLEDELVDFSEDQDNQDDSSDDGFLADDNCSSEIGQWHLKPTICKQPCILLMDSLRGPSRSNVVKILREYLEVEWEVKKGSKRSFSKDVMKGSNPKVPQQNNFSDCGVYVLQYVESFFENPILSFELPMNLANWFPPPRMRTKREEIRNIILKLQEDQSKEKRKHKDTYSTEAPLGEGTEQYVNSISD
SENP8 block-1: human SENP8 protease inhibitors, primary screen, biochemical, fluorescence, Nedd8 protein substrate, uHTS; Sentrin-specific protease 8 (Homo sapiens), Q96LD8; recombinant SENP8; inhibition, % at 20 µM; hit rate 0.64% among 360,000; AID 602440, 2012; in the data active means inhibition mostly above about 40%, no sharp cut-off; inactive means mostly below about 27%
SENP8 block-2: SENP8 protease inhibitors, primary screen, biochemical, luminescence; Sentrin-specific protease 8 (Homo sapiens), Q96LD8; purified SENP8, Z-RLRGG-aminoluciferin cleavage; inhibition, % at 10 µM; hit rate 1.2% among 330,000; in the data active means inhibition above about 50%
TRAIL sens C8: viability loss with TRAIL in NB7+C8 cells, primary screen, TRAIL sensitizer project, cell-based, ATPlite luminescence | inhibition (viability loss, TRAIL sensitization), % at 10 µM | hit rate 1% among 360,000 | AID 624354, 2012;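 active means compounds causing at least 50% loss of cell viability in the single-dose screen, relative to plate controls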
PPC-1+TRAIL kill: compounds killing PPC-1 cancer cells with TRAIL present, primary screen, TRAIL potentiator project, ATPLite luminescence, uHTS; hit rate 0.41% among 220,000; cell killing (% activity), % at 4 µM or 5 µM; PPC-1 cells + TRAIL, ATPLite viability luminescence;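 active means cell killing above 50% in the first pass at 4 µM, then a duplicate retest at 5 µM averaging 50% or more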;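 further: plate controls were cells with TRAIL plus DMSO for no effect and medium-only wells lacking cells for full effect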
SENP7 inh: SENP7 protease inhibitors, primary screen, biochemical, luminescence, uHTS. Sentrin-specific protease 7 (Homo sapiens), Q9BQF6. inhibition, % at 5 µM. hit rate 1.5% among 330,000. recombinant SENP7, Z-RLRGG-aminoluciferin luminescence, 40 min;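 active means inhibition above about 50% at the single test dose, limit read from the data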;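 further: plate controls were DMSO with enzyme for no effect and no enzyme buffer wells for full effect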
Active calls of the source: *; / = no result given; ! = not confirmed by another sample. An excerpt weighted towards active compounds, which were near 3% of everything screened.

SMILES	SENP6 block	SENP8 block-1	SENP8 block-2	TRAIL sens C8	PPC-1+TRAIL kill	SENP7 inh
O=C(c1ccccc1)n1ccn(-c2ccccc2)c1=S	2	-324	8	21	12	2
O=C1CSc2ccc(S(=O)(=O)N3CCN(c4ccccc4F)CC3)cc2N1	1	11	-2	-2	/	13
Cn1cccc1/C=C1\SC(=Nc2cccc(O)c2)NC1=O	78*	14	54*	14	4	52*
O=c1cc(-c2c(F)c(F)c(F)c(F)c2F)oc2ccccc12	-13	-8	-8	77*	-2	2
Cc1ccc(SCC(=O)OCC(=O)N(CCC#N)c2ccccc2)cc1C	-19	8	-11	1	/	-9
Clc1ccc2[nH]c(-c3ccccc3)cc2c1	70*	-372	62*	0	8	60*
Cc1cc(C=O)c(C)n1-c1ccc(NC2CCCC2)c([N+](=O)[O-])c1	-10	42*	0	32	/	5
COc1cccc(CCC2C(=O)CCCC2=O)c1	/	1	/	-1	/	/
Cn1cnc(Sc2ncnc3nc[nH]c23)c1[N+](=O)[O-]	-5	12	-5	62*	4	-4
O=C1NC(Cc2ccccc2)c2nc3cc(F)ccc3c(=O)n2-c2cc(Cl)ccc21 (stereo not given)	-4	/	10	/	/	3
COc1ccc(CCNC2CC(=O)N(N(C)C)C2=O)cc1OC (stereo not given)	14	3	0	-3	8	5
COc1cc(/C=C2\SC(=S)N(N(C)c3ccccc3)C2=O)ccc1O	-10	17	5	2	-1	5
Cc1csc(NC(=S)NC(=O)c2ccccc2)n1	35	16	18	72*	/	15
CCCC(=O)NC(c1ccco1)c1cc([N+](=O)[O-])c2cccnc2c1O (stereo not given)	15	53*	6	5	4	7
Cc1cc(C)c(S(=O)(=O)/N=C2\C=C(Nc3ccc(C(=O)O)cc3)C(=O)c3ccccc32)c(C)c1	89*	57*	88*	58*	/	42
CCC1CCCCN1c1ccc([N+](=O)[O-])cc1/C=N/NC(=O)Cn1c2ccccc2c(=O)c2ccccc21 (stereo not given)	-19	-114	-10	74*	22	-8
Cc1cccc2nc(COc3ccc4ccccc4c3Br)cn12	57*	17	22	21	27	34
COc1ccc(CNCCS(=O)(=O)NN2CCOCC2)cc1	/	4	/	-6	/	1
COc1cccc(C(=O)Nc2cc3c(cc2Cl)OCCCO3)c1	51*	6	34	40	19	40
O=c1oc(-c2cccc([N+](=O)[O-])c2)nc2ccccc12	24	5	27	7	/	2
CS(=O)(=O)N(CCc1ccccc1)CC(=O)N1CCCCCC1	/	15	/	2	/	/
C/C(=N\NC(=O)c1cccc(O)c1)c1cccc(NC(=O)c2ccc(F)cc2)c1	-10	11	-4	57*	/	2
O=C1C=C(c2c(O)ccc3ccccc23)c2ccccc2C1=O	/	-46	/	86*	/	/
CCOC(=O)c1c(C)nc2c(c1-c1cc(OC)ccc1OC)C(=O)c1ccccc1-2	1	23	-4	68*	-4	-7
COc1ccccc1N1CCN(C(c2ccc(N(C)C)cc2)c2nnnn2CCc2ccccc2)CC1 (stereo not given)	-4	47*	-3	3	19	-6
SMILES	SENP6 block	SENP8 block-1	SENP8 block-2	TRAIL sens C8	PPC-1+TRAIL kill	SENP7 inh
Cn1c(=NC(=O)c2ccccc2[N+](=O)[O-])sc2cc(S(C)(=O)=O)ccc21	30	20	-6	36	40	57*
CC1=NN(C(N)=S)C(=O)C1N=Nc1c(C)n(C)n(-c2ccccc2)c1=O (stereo not given)	19	24	18	6	/	11
CN(C)c1ccc(NC(=O)Nc2ccc3snnc3c2)cc1	70*	28	23	3	12	62*
O=C(Nc1ccc(S(=O)(=O)NC2=NCCCCC2)cc1)c1ccc(C(F)(F)F)cc1	-9	28	-4	7	36	-9
Cc1cc2ccccn2c1C(=O)c1ccc(Cl)cc1	9	15	0	9	16	4
COc1ccccc1C(=O)N/N=C/C(C)=C/c1ccccc1	4	17	-4	13	/	1
CCC(=O)Nc1ccc(C2C(=O)c3ccccc3C2=O)cc1	36	15	34	73*	/	-5
O=C(/C=C/[C@H]1O[C@@H](n2cnc3c(NC(=O)c4ccccc4)ncnc32)[C@H](O)[C@@H]1O)NCC1CCCO1 (stereo not given in full)	/	27	/	54*	/	/
CC(=O)Nc1ccc(C(=O)Nc2cc(C)on2)cc1	5	14	4	-12	/	2
Nc1cc2nn(-c3ccccc3)nc2cc1Cl	/	-420	/	-4	-1	/
O=C(O)c1cccc(NC(=S)NC(=O)c2ccc3ccccc3c2)c1	93*	-4	87*	6	/	71*
COC(=O)CSc1nc2cc(C)ccc2cc1C#N	5	-14	7	56*	42	-4
COc1cc(C2CC(c3cccs3)=NN2C(=O)CCl)ccc1OC(F)F (stereo not given)	-14	-228	-8	95*	/	-1
O=S(=O)(c1ccccc1)N1CCC(n2cnc3ccccc32)CC1	6	9	0	11	/	0
COc1ccc(NS(=O)(=O)c2ccc(N/N=C(\C)c3ccncc3)c([N+](=O)[O-])c2)cc1	10	38	-1	31	54*	6
O=C(CN1C(=O)c2ccccc2C1=O)Oc1ccc(F)cc1	-5	/	2	/	/	10
N#Cc1ccsc1NC(=O)COC(=O)c1cc2ccccc2cc1O	96*	-83	89*	6	8	89*
CCC(=O)N1CCCC(C(=O)NS(=O)(=O)c2cc(C)c(Cl)cc2C)CC1 (stereo not given)	/	16	/	3	/	/
CCC(=O)NC(c1ccc(C)cc1)c1ccc2cccnc2c1O (stereo not given)	-6	6	5	23	/	5
Cc1cc(N/N=C/c2ccccc2O)nc(-c2ccccc2O)n1	-10	10	-17	19	39	-2
O=C(NCc1ccccn1)Nc1cccc(F)c1	-3	1	3	7	/	-8
Cc1ccc(C(=O)Nc2cccc(C(=O)N3CCOCC3)c2)cc1	-2	9	-1	3	-17	1
Cc1cc(-c2nc3cc(F)ccc3s2)ccc1N	/	-467	/	73*	/	/
COc1ccc(C(=O)/C=C2\C(=O)Nc3ccc(Br)cc32)cc1	/	1	/	59*	/	/

Assay outcomes deposited in PubChem BioAssay by Sanford-Burnham Center for Chemical Genomics.
